For some of these results: Measured potencies and affinities stand elsewhere.

The results in this text go back to ChEMBL document CHEMBL3988442, “University of Dundee, Small-Polar-MMV Screening Library” (2021).

Common to all, as to parameters: scale not given: direction of the effect not stated beside the values
The target in assay [1] is Protein translocase subunit SecA (Escherichia coli (strain K12)) (UniProt P10408). As to the kind of experiment: Assay to Identify E. coli SecA ATPase Inhibitors. Type of assay: functional. Particulars: 30 µM.
Sequence of Protein translocase subunit SecA (Escherichia coli (strain K12)) (P10408 whole entry): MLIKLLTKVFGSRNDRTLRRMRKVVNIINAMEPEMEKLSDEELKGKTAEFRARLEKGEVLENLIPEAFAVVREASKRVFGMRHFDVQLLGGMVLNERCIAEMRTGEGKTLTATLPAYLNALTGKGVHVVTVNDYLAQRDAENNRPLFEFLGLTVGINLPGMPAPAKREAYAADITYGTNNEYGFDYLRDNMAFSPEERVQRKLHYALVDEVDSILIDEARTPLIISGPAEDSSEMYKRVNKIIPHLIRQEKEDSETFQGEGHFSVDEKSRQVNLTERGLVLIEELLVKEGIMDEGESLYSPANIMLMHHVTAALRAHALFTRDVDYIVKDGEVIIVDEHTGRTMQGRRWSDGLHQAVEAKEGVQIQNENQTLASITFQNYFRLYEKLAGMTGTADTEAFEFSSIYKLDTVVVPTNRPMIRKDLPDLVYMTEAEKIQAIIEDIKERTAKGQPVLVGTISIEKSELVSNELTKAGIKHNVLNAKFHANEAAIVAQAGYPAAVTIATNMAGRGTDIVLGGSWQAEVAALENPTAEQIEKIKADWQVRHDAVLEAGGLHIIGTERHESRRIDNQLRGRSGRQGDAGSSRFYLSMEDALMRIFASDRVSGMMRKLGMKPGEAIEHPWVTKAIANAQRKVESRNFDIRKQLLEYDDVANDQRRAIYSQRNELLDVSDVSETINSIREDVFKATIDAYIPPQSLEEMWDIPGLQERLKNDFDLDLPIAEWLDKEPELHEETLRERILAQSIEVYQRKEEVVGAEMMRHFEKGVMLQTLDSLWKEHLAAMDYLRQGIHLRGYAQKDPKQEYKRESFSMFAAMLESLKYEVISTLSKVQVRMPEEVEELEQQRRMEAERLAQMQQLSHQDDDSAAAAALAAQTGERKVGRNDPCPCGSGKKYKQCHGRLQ
The target of assay [2] is T1, Ubiquitin-activating enzyme e1, putative (Leishmania donovani (strain BPK282A1)) (UniProt E9BSI1).
T1 sequence (whole entry): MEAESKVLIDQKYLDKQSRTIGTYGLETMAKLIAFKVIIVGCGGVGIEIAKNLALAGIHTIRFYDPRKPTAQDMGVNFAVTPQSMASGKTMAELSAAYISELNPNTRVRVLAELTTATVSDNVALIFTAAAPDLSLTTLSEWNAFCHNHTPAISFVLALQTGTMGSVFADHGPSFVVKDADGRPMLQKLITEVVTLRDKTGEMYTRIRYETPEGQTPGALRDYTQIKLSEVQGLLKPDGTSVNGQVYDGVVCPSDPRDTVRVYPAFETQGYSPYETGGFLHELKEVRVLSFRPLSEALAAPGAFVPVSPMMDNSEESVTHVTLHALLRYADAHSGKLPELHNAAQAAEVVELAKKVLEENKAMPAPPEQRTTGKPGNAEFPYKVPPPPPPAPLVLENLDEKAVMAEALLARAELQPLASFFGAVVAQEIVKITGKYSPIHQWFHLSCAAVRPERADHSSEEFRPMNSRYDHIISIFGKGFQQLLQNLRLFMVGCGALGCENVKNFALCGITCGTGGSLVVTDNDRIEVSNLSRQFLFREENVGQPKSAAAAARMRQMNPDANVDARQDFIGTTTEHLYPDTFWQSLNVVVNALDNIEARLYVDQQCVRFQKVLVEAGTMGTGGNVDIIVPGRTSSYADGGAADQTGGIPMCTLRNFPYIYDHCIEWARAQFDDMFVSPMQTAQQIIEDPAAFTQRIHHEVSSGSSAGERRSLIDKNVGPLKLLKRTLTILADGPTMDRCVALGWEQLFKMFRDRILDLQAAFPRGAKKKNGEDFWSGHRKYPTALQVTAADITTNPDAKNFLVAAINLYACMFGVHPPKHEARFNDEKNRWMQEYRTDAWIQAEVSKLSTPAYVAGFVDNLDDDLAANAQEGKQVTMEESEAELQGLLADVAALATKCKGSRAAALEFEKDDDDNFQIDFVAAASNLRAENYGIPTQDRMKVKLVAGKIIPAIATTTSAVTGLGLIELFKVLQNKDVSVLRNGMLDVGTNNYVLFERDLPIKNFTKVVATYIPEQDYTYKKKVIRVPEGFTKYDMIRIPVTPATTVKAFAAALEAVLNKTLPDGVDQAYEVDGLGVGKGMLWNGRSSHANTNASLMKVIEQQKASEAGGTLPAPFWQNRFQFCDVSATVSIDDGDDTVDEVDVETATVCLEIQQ
As to the kind of experiment: Leishmania donovani Ubiquitin Activating Enzyme (LdE1). Particulars: 30 µM. The format is functional.

In assay [3] the target is AMP-activated protein kinase, AMPK (Homo sapiens) (UniProt P54646+O43741+P54619+Q9UGJ0+Q9Y478+Q13131+Q9UGI9). As to the kind of experiment: AMP-dependent Kinase enzyme assay. An in vitro enzyme assay that detects ADP turnover that is directly proportional to AMPK activity. This uses naive AMPK that is activated during the assay with MK-8722. Type of assay: functional. Particulars: 30 µM.

The target of assay [4] is Sialic acid-binding Ig-like lectin 9 (Homo sapiens) (UniProt Q9Y336). As to the kind of experiment: Hs-Siglec9 ALPHAscreen SOP 20170721. Particulars: 10 µM.
Sequence of Sialic acid-binding Ig-like lectin 9 (Homo sapiens) (Q9Y336 whole entry): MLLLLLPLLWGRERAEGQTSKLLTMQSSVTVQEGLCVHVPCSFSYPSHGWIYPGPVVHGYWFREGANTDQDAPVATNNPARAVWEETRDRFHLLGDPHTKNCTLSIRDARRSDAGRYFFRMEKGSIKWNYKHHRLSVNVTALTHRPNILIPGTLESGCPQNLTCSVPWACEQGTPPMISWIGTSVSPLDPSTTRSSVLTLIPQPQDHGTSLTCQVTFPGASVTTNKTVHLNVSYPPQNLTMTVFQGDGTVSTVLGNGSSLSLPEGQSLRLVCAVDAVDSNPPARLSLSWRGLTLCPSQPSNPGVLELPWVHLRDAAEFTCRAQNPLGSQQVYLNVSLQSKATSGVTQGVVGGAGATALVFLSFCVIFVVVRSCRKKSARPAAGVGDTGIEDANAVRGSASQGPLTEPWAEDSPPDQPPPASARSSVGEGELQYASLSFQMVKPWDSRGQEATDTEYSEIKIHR
Another assay relates to Trypanosoma cruzi. Description: Trypanosoma cruzi phosphomannomutase and mannose-1-phosphate guanylyltransferase assay. The format is functional. Particulars: 10 µM.
Assay [5] concerns the target T2, Arginase-2, mitochondrial (Homo sapiens) (UniProt P78540).
T2 sequence (whole entry): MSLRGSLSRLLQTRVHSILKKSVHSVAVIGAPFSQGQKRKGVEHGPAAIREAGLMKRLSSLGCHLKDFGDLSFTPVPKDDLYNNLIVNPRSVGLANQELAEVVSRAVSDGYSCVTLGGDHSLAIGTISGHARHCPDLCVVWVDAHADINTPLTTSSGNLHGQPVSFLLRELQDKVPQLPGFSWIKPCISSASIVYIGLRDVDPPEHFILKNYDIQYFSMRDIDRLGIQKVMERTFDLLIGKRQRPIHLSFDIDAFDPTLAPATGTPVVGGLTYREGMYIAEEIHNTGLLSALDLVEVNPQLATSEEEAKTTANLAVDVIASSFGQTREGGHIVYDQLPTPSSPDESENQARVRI
Description: in vitro enzyme assay to detect the production of urea directly proportional to the activity of Arginase II. Further: in the data most compounds retested in dose-response had high values. Type of assay: functional. Particulars: 33.3 µM.

In assay [6] the target is T3, Proteasome subunit beta (Trypanosoma cruzi) (UniProt O96673).
T3 sequence (whole entry): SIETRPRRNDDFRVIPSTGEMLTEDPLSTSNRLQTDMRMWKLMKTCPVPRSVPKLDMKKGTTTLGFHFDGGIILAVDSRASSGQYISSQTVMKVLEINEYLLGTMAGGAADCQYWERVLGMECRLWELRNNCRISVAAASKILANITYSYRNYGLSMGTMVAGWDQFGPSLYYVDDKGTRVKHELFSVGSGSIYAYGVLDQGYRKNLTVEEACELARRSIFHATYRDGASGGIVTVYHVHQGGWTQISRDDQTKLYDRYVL
As to the kind of experiment: Trypanosoma cruzi proteasome chymotrypsin-like activity (TcProtChymo) assay. Further: in the data most compounds retested in dose-response had high values. Particulars: 9.37 µM. The format is functional.

For a further assay, the species on record is Homo sapiens. As to the kind of experiment: To identify inhibition of the IFN signalling (Jak-Stat) pathway via expression of an eGFP reporter gene under the control of an IFN-stimulated response element (ISRE) containing MxA promoter. Particulars: 30 µM. Type of assay: functional. Background: Reporter assays use an easily measured gene product as a stand-in for the process of interest.

The target in assay [7] is T4, Tyrosyl-tRNA synthetase, putative (Trypanosoma cruzi (strain CL Brener)) (UniProt Q4DSP6).
T4 sequence (whole entry): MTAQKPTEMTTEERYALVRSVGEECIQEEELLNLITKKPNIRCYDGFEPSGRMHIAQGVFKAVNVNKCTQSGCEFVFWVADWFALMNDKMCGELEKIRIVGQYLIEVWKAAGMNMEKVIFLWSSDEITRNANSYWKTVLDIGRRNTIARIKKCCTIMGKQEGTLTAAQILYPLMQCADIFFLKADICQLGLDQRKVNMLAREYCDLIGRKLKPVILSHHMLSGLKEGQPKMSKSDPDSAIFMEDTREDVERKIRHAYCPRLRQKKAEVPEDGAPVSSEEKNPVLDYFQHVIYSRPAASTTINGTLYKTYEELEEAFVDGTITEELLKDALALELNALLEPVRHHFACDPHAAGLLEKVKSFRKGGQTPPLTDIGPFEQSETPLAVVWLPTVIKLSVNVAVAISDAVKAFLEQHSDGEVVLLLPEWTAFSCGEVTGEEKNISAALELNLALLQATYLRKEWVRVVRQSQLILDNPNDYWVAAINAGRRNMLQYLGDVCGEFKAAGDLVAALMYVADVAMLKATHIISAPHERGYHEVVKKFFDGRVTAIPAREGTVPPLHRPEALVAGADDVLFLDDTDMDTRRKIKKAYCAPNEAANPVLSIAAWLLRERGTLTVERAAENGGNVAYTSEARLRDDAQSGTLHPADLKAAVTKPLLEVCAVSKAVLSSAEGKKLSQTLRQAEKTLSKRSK
Description: Trypanosoma cruzi tyrosyl tRNA synthetase (TcYRS) _High Tyrosine SOP. Further: in the data most compounds retested in dose-response had high values. Type of assay: functional. Particulars: 30 µM.

Assay [8] addresses T4, Tyrosyl-tRNA synthetase, putative (Trypanosoma cruzi (strain CL Brener)). As to the kind of experiment: Trypanosoma cruzi tyrosyl tRNA synthetase (TcYRS) SOP. Particulars: 30 µM. The format is functional.
The target of assay [9] is Chromo domain-containing protein 1 (Saccharomyces cerevisiae (strain ATCC 204508 / S288c) (Baker's yeast)) (UniProt P32657). Description: ScCHD-1 Enzyme Inhibition Assay. Further: in the data most compounds retested in dose-response had high values. Type of assay: functional. Particulars: 30 µM.
Sequence of Chromo domain-containing protein 1 (Saccharomyces cerevisiae (strain ATCC 204508 / S288c) (Baker's yeast)) (P32657 whole entry, the tested form may be a part): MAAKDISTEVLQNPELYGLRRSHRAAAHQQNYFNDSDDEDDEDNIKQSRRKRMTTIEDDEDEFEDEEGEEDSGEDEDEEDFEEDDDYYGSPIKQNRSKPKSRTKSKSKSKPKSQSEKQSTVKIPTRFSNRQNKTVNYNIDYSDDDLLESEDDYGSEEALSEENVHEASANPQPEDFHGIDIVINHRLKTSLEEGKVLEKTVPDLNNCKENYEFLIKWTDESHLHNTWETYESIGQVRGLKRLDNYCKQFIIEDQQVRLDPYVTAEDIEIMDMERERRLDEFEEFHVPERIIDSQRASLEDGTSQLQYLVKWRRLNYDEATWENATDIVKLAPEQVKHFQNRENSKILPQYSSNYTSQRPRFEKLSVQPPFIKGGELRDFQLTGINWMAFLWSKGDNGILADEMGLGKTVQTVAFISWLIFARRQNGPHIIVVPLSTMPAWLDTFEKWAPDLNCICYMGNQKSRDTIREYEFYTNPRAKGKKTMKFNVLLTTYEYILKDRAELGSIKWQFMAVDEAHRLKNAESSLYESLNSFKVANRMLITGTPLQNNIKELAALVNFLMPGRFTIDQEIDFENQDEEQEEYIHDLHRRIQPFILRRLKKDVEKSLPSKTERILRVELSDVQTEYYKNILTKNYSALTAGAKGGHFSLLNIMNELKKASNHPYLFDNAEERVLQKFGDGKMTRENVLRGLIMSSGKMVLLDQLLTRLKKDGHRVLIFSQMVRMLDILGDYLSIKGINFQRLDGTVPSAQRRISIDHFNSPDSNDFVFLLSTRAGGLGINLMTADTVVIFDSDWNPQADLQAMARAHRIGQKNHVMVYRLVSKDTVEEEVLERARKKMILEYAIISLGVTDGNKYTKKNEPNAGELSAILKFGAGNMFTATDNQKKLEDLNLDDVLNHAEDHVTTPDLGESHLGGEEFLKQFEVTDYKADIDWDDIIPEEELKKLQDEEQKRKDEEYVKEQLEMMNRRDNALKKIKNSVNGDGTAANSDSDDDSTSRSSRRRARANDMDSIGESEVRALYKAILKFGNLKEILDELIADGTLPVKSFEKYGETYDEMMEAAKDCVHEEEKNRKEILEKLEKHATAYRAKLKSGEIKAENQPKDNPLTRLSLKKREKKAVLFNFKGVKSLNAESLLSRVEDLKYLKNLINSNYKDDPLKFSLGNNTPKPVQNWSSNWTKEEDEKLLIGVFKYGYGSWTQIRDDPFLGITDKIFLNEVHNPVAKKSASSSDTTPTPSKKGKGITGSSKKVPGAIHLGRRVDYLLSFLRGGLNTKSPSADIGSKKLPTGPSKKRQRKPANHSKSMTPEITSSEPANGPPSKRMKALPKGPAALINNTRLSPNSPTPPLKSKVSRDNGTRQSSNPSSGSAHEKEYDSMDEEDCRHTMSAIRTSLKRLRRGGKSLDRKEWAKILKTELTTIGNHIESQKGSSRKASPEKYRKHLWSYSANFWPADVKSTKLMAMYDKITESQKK

Consider `CCCNC(=O)N1CCN(Cc2cc(C)no2)CC1`, for which the Percent Effect in assay [1] is -3.25%; in [2], 23.7%; in assay [3] it was -8.42%; in assay [4], -2.41%; in the assay on Trypanosoma cruzi, 6.07%; in assay [5] it was -2.16%. Moreover, the Percent Effect in assay [6] is 17.5%; in the assay filed under Homo sapiens, 2.72%; in assay [7] it was 8.37%; in assay [8], 23.5%; in [9], -7.68%.

Turning to `COc1ccc2nnc(CCCC(=O)NCCC3=CCCCC3)n2n1`, the Percent Effect in [1] was -0.326%; in [2], 12%; in assay [3], -1.46%; in assay [4], -0.0396%; with Trypanosoma cruzi, 4.71%; in assay [5], -7.57%. In addition, the Percent Effect in [6] is 12.2%; in the assay filed under Homo sapiens it was 23.4%; in assay [7], 7.41%; in [8] it was 17.9%; in assay [9] it was -9.92%.

As for `Cc1ccc(-c2cc(CNC(=O)N3CCOC(C)C3)on2)cc1` (stereo not drawn), the Percent Effect was 0.724% in assay [1]; 8.11% in assay [2]; 7.2% in assay [3]; -10.1% in assay [4]; -4.92% with Trypanosoma cruzi; 3.88% in assay [5]. In addition, the Percent Effect in assay [6] is 7.54%; in the assay filed under Homo sapiens it was 20.6%; in assay [7] it was 6.93%; in [8], 13.4%; in assay [9], -5.48%.

For `Cc1cccc2c1cnn2CCC(=O)NCC(=O)N(C)C`, the Percent Effect in assay [1] is -1.87%; in assay [2], 1.33%; in [3] it was 12.2%; in assay [4], 7.1%; in the assay on Trypanosoma cruzi, -6.68%; in assay [5], -10%. Moreover, the Percent Effect in [6] was 14.2%; in the assay filed under Homo sapiens it was 3.37%; in [7] it was 4.23%; in [8], 7.69%; in assay [9] it was -10.3%.

On to `CCc1nc(CN(C)CC2CCN(CCO)CC2)no1`, for which the Percent Effect in assay [1] is 0.69%; in assay [2] it was 2.7%; in [3], -8.99%; in assay [4], 9.52%; in the assay with Trypanosoma cruzi it was 6.56%; in assay [5], 10%. The Percent Effect is -1.55% in [6]; -14.8% in the assay listed under Homo sapiens; 2.65% in assay [7]; 9.76% in assay [8]; -0.692% in assay [9].

Regarding `O=C(Nc1ncn(CC(=O)N2CCCCCC2)n1)C1CCCO1` (stereo not drawn), the Percent Effect in assay [1] is -2.31%; in [2], 7.89%; in assay [3] it was 0.569%; in assay [4], 1.68%; with Trypanosoma cruzi it was -6.39%; in [5] it was 4.6%. In addition, the Percent Effect in assay [6] is 1%; in the assay listed under Homo sapiens, 17.6%; in [7] it was 2.45%; in [8], 9.76%; in [9] it was -1.04%.

On to `O=C(NCc1cncc2c1CCN(Cc1cccc(F)c1)C2)C1CC1`, for which the Percent Effect was -4.48% in [1]; 0% in [2]; 5.3% in assay [3]; 4.67% in assay [4]; -3.97% in the assay with Trypanosoma cruzi; -5.59% in [5]. In addition, the Percent Effect in assay [6] was 7.96%; in the assay listed under Homo sapiens it was 9.89%; in [7] it was -5.21%; in assay [8] it was 6.17%; in assay [9] it was 2.56%.

Take `CCCNC(=O)COc1ccc(C)cn1`: the Percent Effect in assay [1] is -4.18%; in assay [2], 11%; in [3] it was -5.89%; in assay [4], 4.96%; in the assay on Trypanosoma cruzi it was 4.76%; in [5], -0.798%. The Percent Effect in [6] was 6.59%; in the assay listed under Homo sapiens, -7.03%; in assay [7] it was 6.25%; in [8], -3.7%; in assay [9] it was -11.8%.
